Growth inhibition, inhibition and outcome data for 24 compounds are collected here from PubChem BioAssay.

A short description of assay [1]: antimalarial activity against Dd2 strain (AID 2302;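 active means growth inhibition above 50% at the single 2 µM test dose, taken to imply half-maximal potency below 2 µM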;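 further: 0% = DMSO untreated growth and 100% = chloroquine plus artemisinin killed control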). To be noted: P. falciparum Dd2 in RBCs, LDH growth readout, 72 h; at 2 µM; stronger effect = higher value.
Assay [2] in a line: HepG2 cytotoxicity, primary screen, cytotoxicity control for P. falciparum antimalarial project, cell-based, ATP luminescence (AID 2303;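 active means inhibition above 50%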;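 further: 0% = DMSO wells and 100% = digitonin-killed cells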). To be noted: HepG2 viability, 24-48 h, at 10 µM, stronger effect = higher value.
The target in assay [3] is L-lactate dehydrogenase (Plasmodium falciparum (isolate CDC / Honduras)) (UniProt Q27743). In words: PfLDH activity inhibition – cell lysate, 3D7 strain, counter-screen for P. falciparum growth inhibition project (AID 2304).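 Further: 0% = vehicle and 100% = reference inhibitor.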 To be noted: P. falciparum 3D7 crude extract, LDH APAD/NBT absorbance; at 2 µM; stronger effect = higher value.
L-lactate dehydrogenase (Plasmodium falciparum (isolate CDC / Honduras)), sequence (Q27743 whole entry, looked up): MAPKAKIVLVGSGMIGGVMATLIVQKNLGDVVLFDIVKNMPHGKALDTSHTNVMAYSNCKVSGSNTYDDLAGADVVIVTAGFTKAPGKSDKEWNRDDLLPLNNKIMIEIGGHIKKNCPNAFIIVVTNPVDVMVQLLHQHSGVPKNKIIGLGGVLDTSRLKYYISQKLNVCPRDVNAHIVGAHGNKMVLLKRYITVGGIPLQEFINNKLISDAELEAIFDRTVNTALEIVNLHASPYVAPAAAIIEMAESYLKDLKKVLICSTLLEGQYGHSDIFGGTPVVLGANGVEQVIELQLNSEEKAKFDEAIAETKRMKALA
A short description of assay [4]: inhibition of 3D7 malaria parasite growth – strain 3D7 (AID 2306).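 Further: 0% = DMSO wells and 100% = chloroquine plus artemisinin control wells.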 To be noted: P. falciparum 3D7 erythrocytic growth, LDH absorbance, 72 h; at 2 µM; stronger effect = higher value.
The target in assay [5] is Calcium-dependent protein kinase 1 (Plasmodium falciparum (isolate 3D7)) (UniProt P62344). Kind of assay: PfCDPK1 kinase inhibitors, biochemical, TCAMS library (AID 1159585; cut-off not given, nearly all actives have IC50 up to about 0.98 µM;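 further: inhibitors leave more ATP so luminescence rises with inhibition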). To be noted: recombinant PfCDPK1, Kinase-Glo ATP depletion luminescence.
Calcium-dependent protein kinase 1 (Plasmodium falciparum (isolate 3D7)), sequence (P62344 whole entry, looked up): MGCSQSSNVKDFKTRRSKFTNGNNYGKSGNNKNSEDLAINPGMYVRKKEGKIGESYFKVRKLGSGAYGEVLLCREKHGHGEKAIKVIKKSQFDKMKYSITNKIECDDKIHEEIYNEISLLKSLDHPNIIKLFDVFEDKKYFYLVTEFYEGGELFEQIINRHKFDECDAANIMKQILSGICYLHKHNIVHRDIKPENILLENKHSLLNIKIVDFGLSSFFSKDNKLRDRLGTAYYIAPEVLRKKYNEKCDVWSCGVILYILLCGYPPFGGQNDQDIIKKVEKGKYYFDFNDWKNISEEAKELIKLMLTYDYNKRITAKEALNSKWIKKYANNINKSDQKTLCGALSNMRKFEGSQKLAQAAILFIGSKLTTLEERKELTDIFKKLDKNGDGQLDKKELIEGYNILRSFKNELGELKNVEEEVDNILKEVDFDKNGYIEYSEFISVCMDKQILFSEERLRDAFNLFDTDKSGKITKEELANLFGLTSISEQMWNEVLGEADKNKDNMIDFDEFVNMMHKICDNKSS
Assay [6] deals with Plasmodium falciparum protein kinase 6 (PK6, PF3D7_1337100) (UniProt Q8IDW1). Kind of assay: PfPK6 kinase inhibitors, biochemical, TCAMS library (AID 1159586). To be noted: recombinant PfPK6, Kinase-Glo ATP depletion luminescence. For orientation: In Kinase-Glo more light means more ATP remaining.
Plasmodium falciparum protein kinase 6 (PK6, PF3D7_1337100), sequence (Q8IDW1 1-305): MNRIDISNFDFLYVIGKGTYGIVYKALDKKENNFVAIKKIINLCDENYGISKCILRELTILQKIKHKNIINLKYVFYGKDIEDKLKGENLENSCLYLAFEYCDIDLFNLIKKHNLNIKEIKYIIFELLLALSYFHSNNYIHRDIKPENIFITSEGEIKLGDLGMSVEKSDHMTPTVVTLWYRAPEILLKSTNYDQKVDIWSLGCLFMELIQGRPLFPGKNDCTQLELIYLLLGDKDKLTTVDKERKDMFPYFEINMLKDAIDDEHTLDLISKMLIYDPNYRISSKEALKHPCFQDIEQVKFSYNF
Assay [7] has as its target Protein kinase 7 (PK7), Plasmodium falciparum 3D7 (PF3D7_0213400) (UniProt Q7YTF7). Kind of assay: inhibition of Plasmodium PK7 catalytic activity – biochemical, TCAMS antimalarial set, Kinase-Glo luminescence (AID 1159587). To be noted: recombinant PfPK7, Kinase-Glo ATP depletion luminescence.
Assay [8] has as its target Calcium-dependent protein kinase 4 (Plasmodium falciparum (isolate 3D7)) (UniProt Q8IBS5). In words: PfCDPK4 kinase inhibitors, biochemical, TCAMS library (AID 1159588; cut-off not given, nearly all actives have IC50 up to about 0.91 µM). To be noted: recombinant PfCDPK4, Kinase-Glo ATP depletion luminescence.

Values without a mark were called inactive. For part of these data: Entries with a potency or affinity are not part of this list. Calls of active or inactive are those of the source. Unless noted, how the calls were made is not given here.

Protein kinase 7 (PK7), Plasmodium falciparum 3D7 (PF3D7_0213400), sequence (Q7YTF7 1-343): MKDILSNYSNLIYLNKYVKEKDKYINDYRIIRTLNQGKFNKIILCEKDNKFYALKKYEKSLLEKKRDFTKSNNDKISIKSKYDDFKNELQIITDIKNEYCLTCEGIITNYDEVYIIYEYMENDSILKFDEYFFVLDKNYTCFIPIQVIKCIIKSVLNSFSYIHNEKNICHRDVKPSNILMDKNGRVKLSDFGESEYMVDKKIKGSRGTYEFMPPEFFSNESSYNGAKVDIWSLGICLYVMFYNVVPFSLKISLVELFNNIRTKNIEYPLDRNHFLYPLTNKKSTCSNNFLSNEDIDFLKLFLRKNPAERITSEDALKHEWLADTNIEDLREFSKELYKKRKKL
Calcium-dependent protein kinase 4 (Plasmodium falciparum (isolate 3D7)), sequence (Q8IBS5 whole entry, looked up): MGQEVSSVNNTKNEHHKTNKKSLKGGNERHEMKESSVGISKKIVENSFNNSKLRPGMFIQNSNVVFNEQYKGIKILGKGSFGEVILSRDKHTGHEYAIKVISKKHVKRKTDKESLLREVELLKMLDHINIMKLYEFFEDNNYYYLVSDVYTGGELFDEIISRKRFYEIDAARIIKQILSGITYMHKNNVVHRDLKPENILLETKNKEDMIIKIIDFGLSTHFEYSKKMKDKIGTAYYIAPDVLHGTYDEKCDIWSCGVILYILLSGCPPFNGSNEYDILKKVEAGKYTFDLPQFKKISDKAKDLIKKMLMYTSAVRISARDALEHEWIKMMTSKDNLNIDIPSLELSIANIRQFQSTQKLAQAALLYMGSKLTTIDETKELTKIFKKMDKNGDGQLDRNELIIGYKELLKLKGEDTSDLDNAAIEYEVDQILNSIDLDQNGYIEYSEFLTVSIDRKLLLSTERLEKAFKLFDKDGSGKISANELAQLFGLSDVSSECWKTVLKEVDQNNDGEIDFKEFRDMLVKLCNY

The inhibition is the change of the read-out against control, counted positive when it falls. As for `OCC1CCN(Cc2ccc(-c3cccc(-c4nc5ccc(F)cc5[nH]4)c3)cc2)CC1`, the growth inhibition was 25% in assay [1] and 100% (active) in assay [4]. For the same compound, the inhibition in assay [2] was 14%; in assay [3], -3%. Besides, the outcome in assay [5], in assay [6], in assay [7] and in assay [8] was inactive.

In the case of `O=C(O)CNCC(O)c1ccccc1` (configuration not stated), the growth inhibition in assay [1] was -5%; in assay [4], 96% (active). Also, the inhibition in assay [2] was 7%; in assay [3], -5%. The result in assay [5], in assay [6], in assay [7] and in assay [8] was inactive.

For `Cc1ccccc1C1CCN(C2CCC(NC(=O)c3cncc(-c4ccccc4)c3)CC2)CC1` (configuration not stated), the values for the growth inhibition in assay [1] and in assay [4] were 92% (active) and 101% (active), respectively. In addition, the results for the inhibition in assay [2] and in assay [3] were 27% and -1%, respectively. In addition, the outcome in assay [5], in assay [6], in assay [7] and in assay [8] was inactive.

In the case of `CCOC(=O)c1ccc(NC(=O)N(Cc2ccc(-c3ccc(CN4CCNCC4)cc3)cc2)C2CCN(Cc3ccccc3)CC2)cc1`, the values for the growth inhibition in assay [1] and in assay [4] were 93% (active) and 102% (active), respectively. For the same compound, the inhibition was 14% in assay [2] and 3% in assay [3]. The outcome in assay [5], in assay [6], in assay [7] and in assay [8] was inactive.

Turning to `Cc1[nH]c(C)c(-c2ccc(OCc3ccc(OC(F)(F)F)cc3)nc2)c(=O)c1Cl`, the growth inhibition in assay [1] is 96% (active); in assay [4], 98% (active). In addition, the inhibition in assay [2] was 3%; in assay [3], -3%. For the same compound, the outcome in assay [5], in assay [6], in assay [7] and in assay [8] was inactive.

`C=C[C@]1(C)C[C@@H](OC(=O)CS[C@H]2CN3CC[C@H]2C3)[C@@]2(C)C3C(=O)CC[C@@]3(CC[C@H]2C)[C@@H](C)[C@@H]1O` (some centres not stated): the figures for the growth inhibition in assay [1] and in assay [4] were 75% (active) and 91% (active), respectively. Further, the figures for the inhibition in assay [2] and in assay [3] were 18% and 4%, respectively. The outcome in assay [5], in assay [6], in assay [7] and in assay [8] was inactive.

As to `O=C(Cc1cnc[nH]1)Nc1cccc(-c2cccc(-c3nc4ccc(F)cc4[nH]3)c2)c1`, the growth inhibition in assay [1] was 97% (active); in assay [4], 101% (active). In addition, the inhibition in assay [2] was 21%; in assay [3], 2%. For the same compound, the result in assay [5], in assay [6], in assay [7] and in assay [8] was inactive.

As for `CCOc1cc(NCCCNc2ncc([N+](=O)[O-])cc2C)nc2ccccc12`, the growth inhibition is 64% (active) in assay [1] and 84% (active) in assay [4]. For the same compound, the inhibition in assay [2] was 10%; in assay [3], 2%. In addition, the outcome in assay [5], in assay [6], in assay [7] and in assay [8] was inactive.

Take `CCOc1ccc(Nc2ccc3nonc3c2S(=O)(=O)Nc2ccc(OCC)cc2)cc1`: the results for the growth inhibition in assay [1] and in assay [4] were 93% (active) and 100% (active), respectively. For the same compound, the inhibition is 6% in assay [2] and -2% in assay [3]. Besides, the result in assay [5], in assay [6], in assay [7] and in assay [8] was inactive.

Regarding `CCOc1c(OC)ccc2c1CCN(CCN1CCC(CNC(=O)c3ccc(-c4ccc(C(F)(F)F)cc4)cc3)CC1)C2`, the figures for the growth inhibition in assay [1] and in assay [4] were 21% and 102% (active), respectively. Moreover, the inhibition in assay [2] was 54% (active); in assay [3], 2%. The result in assay [5], in assay [6], in assay [7] and in assay [8] was inactive.

With `Nc1nc(N)c2c(ccc3c2ccn3Cc2cccc3ccccc23)n1`, the figures for the growth inhibition in assay [1] and in assay [4] were 95% (active) and 99% (active), respectively. Also, the inhibition in assay [2] was 65% (active); in assay [3], -3%. In addition, the outcome in assay [5], in assay [6], in assay [7] and in assay [8] was inactive.

`COc1ccc2nccc([C@@H](O)CN3CCC(NCc4ccc5c(c4)NC(=O)C(C)(C)O5)CC3)c2c1`: the figures for the growth inhibition in assay [1] and in assay [4] were 70% (active) and 100% (active), respectively. Also, the inhibition in assay [2] is 6%; in assay [3], 3%. Further, the result in assay [5], in assay [6], in assay [7] and in assay [8] was inactive.

As for `O=C(NC1CCN(Cc2ccc3c(c2)OCCO3)CC1)c1ccc(-c2cccc(C(F)(F)F)c2)s1`, the growth inhibition in assay [1] was 35%; in assay [4] it was 100% (active). For the same compound, the figures for the inhibition in assay [2] and in assay [3] were 99% (active) and 5%, respectively. In addition, the result in assay [5], in assay [6], in assay [7] and in assay [8] was inactive.

On to `CCc1ccc(C2CCN(CCCCNC(=O)c3ccc(NC(=O)c4ccc(Cl)cc4)cc3)CC2)c(OC(C)=O)c1`, for which the growth inhibition in assay [1] was 100% (active); in assay [4], 91% (active). In addition, the inhibition in assay [2] was 48%; in assay [3], 0%. Moreover, the result in assay [5], in assay [6], in assay [7] and in assay [8] was inactive.

Consider `CN1CCC(N(Cc2ccc(N3CCN(Cc4c[nH]c5ccc(Cl)cc45)CC3)nc2)C2CC2)CC1`, for which the growth inhibition in assay [1] is 76% (active); in assay [4] it was 100% (active). Besides, the inhibition is 96% (active) in assay [2] and -2% in assay [3]. For the same compound, the result in assay [5], in assay [6], in assay [7] and in assay [8] was inactive.

Regarding `N#Cc1c(N)n(CCc2ccc(F)cc2)c2nc3ccccc3nc12`, the growth inhibition in assay [1] was 36%; in assay [4] it was 92% (active). The inhibition in assay [2] is 8%; in assay [3], -1%. For the same compound, the outcome in assay [5], in assay [6], in assay [7] and in assay [8] was inactive.

As for `CN1CCN(CCCN(Cc2ccc(-c3cccc(CNC4CCCC4)c3)cc2)C(=O)Nc2ccccc2)CC1`, the growth inhibition is 76% (active) in assay [1] and 92% (active) in assay [4]. Moreover, the inhibition in assay [2] is 28%; in assay [3], -3%. Moreover, the outcome in assay [5], in assay [6], in assay [7] and in assay [8] was inactive.

Regarding `CC(C)OC(=O)c1cccnc1SCC(=O)Nc1ccc(C(F)(F)F)cc1Cl`, the growth inhibition was 88% (active) in assay [1] and 97% (active) in assay [4]. Besides, the inhibition in assay [2] was 3%; in assay [3] it was -3%. Further, the result in assay [5], in assay [6], in assay [7] and in assay [8] was inactive.

Turning to `Cn1c(NC(=O)c2ccc(CNC(=O)c3ccc(O)c(-c4ccc(Cl)c(Cl)c4)c3)cc2)nc2ccccc21`, the figures for the growth inhibition in assay [1] and in assay [4] were 74% (active) and 94% (active), respectively. In addition, the results for the inhibition in assay [2] and in assay [3] were 20% and -1%, respectively. For the same compound, the result in assay [5], in assay [6], in assay [7] and in assay [8] was inactive.

Regarding `NC(=NCc1ccccc1)Nc1cccc(Cc2ccccc2)n1`, the results for the growth inhibition in assay [1] and in assay [4] were 52% (active) and 85% (active), respectively. Moreover, the inhibition is 57% (active) in assay [2] and 0% in assay [3]. The outcome in assay [5], in assay [6], in assay [7] and in assay [8] was inactive.

For the compound `O=S(=O)(/C=C/c1ccccc1)N(Cc1ccc(-c2ccc(CNCCOc3ccccc3)cc2)cc1)CC1CCCCN1` (configuration not stated), the growth inhibition is 95% (active) in assay [1] and 99% (active) in assay [4]. Moreover, the inhibition is 99% (active) in assay [2] and 4% in assay [3]. The result in assay [5], in assay [6], in assay [7] and in assay [8] was inactive.

Take `O=C(NCCCCN1CCC(c2ccc3c(c2OCc2ccccn2)CCCC3)CC1)c1ccc(NC(=O)c2ccc(Cl)cc2)cc1`: the growth inhibition in assay [1] was 70% (active); in assay [4] it was 101% (active). In addition, the inhibition is 31% in assay [2] and -3% in assay [3]. The result in assay [5], in assay [6], in assay [7] and in assay [8] was inactive.

As to `CCc1ccc(CN2CCC(NC(=O)c3ccc(-c4ccc(N(C)C)cc4)s3)CC2)cc1`, the growth inhibition is 44% in assay [1] and 84% (active) in assay [4]. Further, the inhibition in assay [2] is 52% (active); in assay [3], -4%. Further, the result in assay [5], in assay [6], in assay [7] and in assay [8] was inactive.

For `Cc1nc2nc(N)nc(N)c2c(C)c1Cc1ccccc1Br`, the values for the growth inhibition in assay [1] and in assay [4] were 2% and 92% (active), respectively. The figures for the inhibition in assay [2] and in assay [3] were 65% (active) and 1%, respectively. In addition, the result in assay [5], in assay [6], in assay [7] and in assay [8] was inactive.
